PubChem BioAssay (NCATS)
Inconclusive results are not listed. Calls of active or inactive are those of the source. Unless noted, the call rests on the fitted dose curve; in most records, active means well fitted curve in either direction with a large enough effect (not every such curve was filed as active); inconclusive means small, poorly fitted or top-dose-only effect, or another doubt; inactive means flat fitted curve, though single readings scatter.

Assays:
[1] = AP1 Signaling Pathway (AID 357); settings: ME-180 (cervical carcinoma) AP-1-bla reporter, EGF-induced, beta-lactamase ratio, 5 h; at 17.2 µM (top of the series) unless noted;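 further: ME-180 reporter cells stimulated with EGF at its EC50 level; on the % scale 0 is the no-effect control and ±100 the full control effect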
Summary of the method: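 Titration-series screen for positive or negative modulators of EC50 EGF-induced signaling in ME-180 cells carrying an AP-1-driven beta-lactamase reporter. After 5 hours at 37 degrees Celsius, CCF4 460nm/530nm emission ratio gave %Activity; AC50 values derived.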

[2] = NFAT Signaling Pathway (AID 444); settings: Jurkat NFAT-bla M1, carbachol, beta-lactamase ratio, 5 h; at 17.2 µM (top of the series) unless noted;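 further: carbachol stimulus at about its EC50 of 1 µM final; on the % scale 0 is the no-effect control and ±100 the full control effect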
Summary of the method: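 Jurkat cells with NFAT-driven β-lactamase reporter and co-expressed M1 receptor, stimulated with carbachol (final 1 uM, ~EC50), compound titration, 5 h at 37 °C. CCF4 loaded 1 h at RT; 460/530 nm ratio gave %activity and AC50.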

[3] = Stat Signaling Pathway (AID 446);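 further: ME-180 cervical cancer cells given 40 pM IL-6 alongside compound; SIE-controlled beta-lactamase reporter measured as 460/530 nm FRET emission ratio; on the % scale 0 is the no-effect control and ±100 the full control effect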
Summary of the method: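 Compound effects on IL-6-induced STAT reporter activity were measured in ME-180 cells. After overnight culture, cells were co-treated with 40 pM IL-6 for 5 hrs before beta-lactamase substrate loading at room temperature.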

[4] = target: Glucocorticoid receptor (Homo sapiens) (UniProt P04150); assay: GR-GFP Redistribution (AID 450;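 active means compounds whose dose series gives a full or clear partial fitted curve of increased nuclear translocation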; further: potency means the concentration at half of the fitted maximal effect); settings: U2OS GR-GFP nuclear translocation, laser cytometry, 2 h
Sequence of Glucocorticoid receptor (Homo sapiens) (P04150 whole entry, looked up): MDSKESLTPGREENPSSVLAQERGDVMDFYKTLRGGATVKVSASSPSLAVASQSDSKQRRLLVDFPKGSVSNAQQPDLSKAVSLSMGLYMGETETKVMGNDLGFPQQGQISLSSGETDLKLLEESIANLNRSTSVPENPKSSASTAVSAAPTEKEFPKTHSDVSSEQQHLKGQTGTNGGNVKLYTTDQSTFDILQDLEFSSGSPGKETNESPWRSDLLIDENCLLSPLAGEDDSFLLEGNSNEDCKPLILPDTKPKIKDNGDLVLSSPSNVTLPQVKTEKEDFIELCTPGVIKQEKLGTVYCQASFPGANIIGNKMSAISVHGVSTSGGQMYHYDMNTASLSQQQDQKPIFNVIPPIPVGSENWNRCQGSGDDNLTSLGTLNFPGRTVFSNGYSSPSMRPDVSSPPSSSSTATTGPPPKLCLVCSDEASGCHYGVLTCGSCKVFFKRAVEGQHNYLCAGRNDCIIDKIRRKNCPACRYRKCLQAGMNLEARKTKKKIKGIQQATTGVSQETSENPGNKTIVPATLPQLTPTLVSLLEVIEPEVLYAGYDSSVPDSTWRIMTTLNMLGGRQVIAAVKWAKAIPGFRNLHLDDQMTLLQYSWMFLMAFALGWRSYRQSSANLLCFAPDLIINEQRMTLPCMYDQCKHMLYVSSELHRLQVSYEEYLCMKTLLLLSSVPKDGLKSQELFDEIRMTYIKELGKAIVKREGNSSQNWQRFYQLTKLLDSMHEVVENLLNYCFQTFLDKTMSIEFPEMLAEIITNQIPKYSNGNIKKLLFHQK

Cc1ccc(C)c(C2(O)CC(C)N(C)CC2C)c1 (centres undefined)
inactive: activity change, negative = inhibition [1] 22.9% | activity change, negative = inhibition [2] 9.11% | outcome [3] | Potency [4] > 20.6 µM

O=c1[nH]c(=O)n(Cc2ccco2)c(O)c1C=NCc1ccc2c(c1)OCO2
inactive: activity change, negative = inhibition [1] -17.4% | activity change, negative = inhibition [2] 2.74% | outcome [3] | Potency [4] > 20.6 µM

CC(=NCCO)c1c(O)n(C)c(=O)n(C)c1=O
inactive: activity change, negative = inhibition [1] 9.85% | activity change, negative = inhibition [2] -3.31% | outcome [3] | Potency [4] > 20.6 µM

OC1(c2ccc(F)cc2)CCNC1 (centres undefined)
inactive: activity change, negative = inhibition [1] 7.87% | activity change, negative = inhibition [2] -14.3% | outcome [3] | Potency [4] > 20.6 µM

CC1(c2ccccc2)NCCN2C(=O)CSC21 (centres undefined)
inactive: activity change, negative = inhibition [1] 2.95% | activity change, negative = inhibition [2] -7.83% | outcome [3] | Potency [4] > 20.6 µM

O=c1[nH]c(=O)n(C2CCCCC2)c(O)c1C=NCCCn1ccnc1
inactive: activity change, negative = inhibition [1] 0.159% | activity change, negative = inhibition [2] -4.42% | outcome [3] | Potency [4] > 20.6 µM
